The results in this text go back to PubChem BioAssay (NCI).

Experiment in all cases: NCI-60 one-dose screen, 48 h (100 = growth as untreated, 0 = no growth, -100 = all killed)
Holding throughout (conditions): 10 µM unless noted

In assay [1] the test system is T-47D breast.
Assay [2] deals with BT-549 breast.
In assay [3] the test system is MDA-MB-435 melanoma.
The test system of assay [4] is SW-620 colon.
Assay [5] deals with MCF7 breast.
Assay [6] concerns HCT-116 colon.
For assay [7], the system named is KM12 colon.
The test system of assay [8] is HCC-2998 colon.

This is part of a sample that, as a whole, favours compounds with a hit. Of some 83,000 tested, about 20% had one in any assay.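 Method: cells in 96-well plates; compound added at one concentration; 48 h incubation; percent growth measured; values under 10 scored active.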 A number with no mark means an inactive call. Calls of active or inactive are those of the source.

For the compound `C=C1SC(=Nc2c(C)cccc2C)N(c2nc(Cl)nc(Cl)n2)C12CCCCC2`, the growth was 101% in assay [1]; 91.6% in assay [2]; 93.5% in assay [3]; 112% in assay [4]; 103% in assay [5]; 93.7% in assay [6]. Also, in assay [7], the growth was 103%.

For `C1Cc2onc(-c3noc4c3CCC4)c2C1`, the growth in assay [1] was 108%; in assay [2] it was 114%; in assay [3], 113%; in assay [4], 123%; in assay [5] it was 99.2%; in assay [6], 108%. The results for the growth in assay [8] and in assay [7] were 115% and 106%, respectively.

In the case of `N#Cc1ccc(OC(=O)Nc2c(Cl)cc(Cl)cc2Cl)cc1`, the growth is 91.6% in assay [1]; 113% in assay [2]; 96.4% in assay [3]; 118% in assay [4]; 100% in assay [5]; 110% in assay [8]. Further, the growth in assay [7] was 107%.

As to `C[n+]1cc2cc3c(cc2c2ccccc21)OCO3`, the growth in assay [1] is 39.8%; in assay [2], 20%; in assay [3] it was 64.9%; in assay [4] it was 56.5%; in assay [5] it was 24.5%; in assay [8], 54.7%. For the same compound, the growth in assay [7] is 12.9%.

As for `O=S(Cc1ccccc1)/C(=C/NC(=S)Nc1cc(Cl)ccc1Cl)c1ccccc1` (centres undefined), the growth in assay [1] was 104%; in assay [2], 96.5%; in assay [3], 108%; in assay [4], 107%; in assay [5] it was 96.9%; in assay [8], 103%. The growth in assay [7] was 100%.

Take `NC(=S)N/N=C/c1ccc(OC(=O)COc2ccc(Cl)cc2)cn1`: the growth was 33.9% in assay [1]; 55% in assay [2]; 59.1% in assay [3]; 46.3% in assay [4]; 23.6% in assay [5]; 39.7% in assay [6]. Further, the growth in assay [7] was 64.8%.

For `COc1ccc(C(=O)/C(=N/Nc2ccccc2)c2ccc(OC)cc2)cc1`, the growth in assay [1] was 87%; in assay [2] it was 103%; in assay [3] it was 94.1%; in assay [4] it was 93.5%; in assay [5], 95.2%; in assay [8] it was 95.2%. Moreover, in assay [7], the growth was 90%.

Regarding `Cc1cc(CC(=O)NCCO)n(CCO)c(=O)c1`, the growth in assay [1] was 84.1%; in assay [2], 111%; in assay [3], 107%; in assay [4] it was 98%; in assay [5], 102%; in assay [8], 103%. Moreover, the growth in assay [7] is 107%.

Take `COC1CC(OC(=O)c2ccc([N+](=O)[O-])cc2)C(COC(=O)c2ccc([N+](=O)[O-])cc2)O1` (centres undefined): the growth in assay [1] was 104%; in assay [2] it was 116%; in assay [3] it was 97.7%; in assay [4] it was 99.7%; in assay [5] it was 91.5%; in assay [8] it was 112%. In assay [7], the growth is 109%.

On to `Cc1ccccc1NC(=O)Oc1ccc(Cl)cc1C(=O)c1ccccc1`, for which the growth in assay [1] was 104%; in assay [2], 92.3%; in assay [3], 103%; in assay [4] it was 98.5%; in assay [5], 105%; in assay [8], 107%. Also, the growth in assay [7] was 90.4%.

As for `O=Cc1ccc(O)c(O)c1`, the growth in assay [1] is 83.2%; in assay [2], 101%; in assay [3], 102%; in assay [4] it was 113%; in assay [5] it was 96.5%; in assay [6], 98.5%. Also, the growth in assay [7] was 91.2%.

With `CN1CCCN(C(c2ccccc2)c2ccc(Br)cc2)CC1` (centres undefined), the growth in assay [1] was 103%; in assay [2] it was 63.3%; in assay [3], -29.3% (active); in assay [4] it was 49.6%; in assay [5], 37.5%; in assay [8], 95.9%. Also, in assay [7], the growth was 63.9%.

In the case of `CC(=O)OC/C(C)=C\CC(C)COC(C)=O` (centres undefined), the growth in assay [1] was 104%; in assay [2], 102%; in assay [3] it was 94.9%; in assay [4], 97.6%; in assay [5], 90.2%; in assay [8], 103%. Besides, the growth in assay [7] is 104%.

As for `CCCCc1ccc2nc(NC(=O)OC)[nH]c2c1`, the growth in assay [1] was 76.8%; in assay [2], 31.1%; in assay [3], 0.507% (active); in assay [4], 14.4%; in assay [5] it was 12.8%; in assay [6], 7.36% (active). In assay [7], the growth is -12.2% (active).

As for `OCCOc1ccc(-c2cc(-c3ccccn3)nc(-c3ccccn3)c2)cc1`, the growth is 17.4% in assay [1]; 15.9% in assay [2]; 22.5% in assay [3]; 2.05% (active) in assay [4]; 1.69% (active) in assay [5]; 6.4% (active) in assay [6]. The growth in assay [7] is 8.52% (active).

For the compound `CC(C)(C)NCCC(O)c1cc(C(F)(F)F)nc2c(C(F)(F)F)cccc12` (centres undefined), the growth in assay [1] is 86.8%; in assay [2], 86.5%; in assay [3] it was 82.3%; in assay [4], 89.6%; in assay [5] it was 92.6%; in assay [6] it was 56.8%. Further, the growth in assay [7] is 58.7%.

`COC1OC(CO)C(OC)C(O)C1O` (centres undefined): the growth in assay [1] was 112%; in assay [2] it was 104%; in assay [3], 109%; in assay [4], 93.6%; in assay [5], 98.9%; in assay [8], 107%. Further, the growth in assay [7] is 99.6%.

For `c1ccc(Nc2ccccn2)nc1`, the growth in assay [1] was 84.6%; in assay [2], 108%; in assay [3] it was 104%; in assay [4], 108%; in assay [5], 84.9%; in assay [6], 99.8%. Further, the growth in assay [7] is 116%.

As to `CCN1CCCC(N2c3ccccc3Sc3ccccc32)C1` (centres undefined), the growth in assay [1] was 95.6%; in assay [2], 116%; in assay [3], 109%; in assay [4] it was 105%; in assay [5], 105%; in assay [8], 103%. In addition, the growth in assay [7] is 102%.
